DRD3 antagonist = antagonists of human D3 dopamine receptor; P35462; D3R cells, DiscoveRx beta-arrestin luminescence, antagonist mode; hits give low values; max response, negative = inhibition, %; actives 2.5% (n = 360,000); in the data active = max response below about -50%; note: % is set by controls: 0 for no effect and ±100 for the full control effect
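Cells plated overnight at 1500 cells/well, then exposed to library compounds with dopamine controls for 90 minutes at 37 degrees C. DiscoveRx reagent added for 30–60 minutes at room temperature; luminescence read, quantitative HTS format.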
DRD3 agonist = activates the human D3 dopamine receptor; P35462; actives 0.58% (n = 410,000); AID 652048; D3R DiscoveRx beta-arrestin cells, luminescence, 90 min; max activation, %; in the data active = max activation above about 30%; note: 0% is about no effect
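Cells at 1500/well, incubated overnight, then treated with pinned compounds (dopamine as control) for 90 min at 37 degrees C. DiscoveRx reagent added for 30 - 60 minutes at room temperature; luminescence read.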
D1 antagonist = blocks dopamine activation of the human D1 receptor. actives 3.2% (n = 360,000). HEK293 TREx D1 cells, calcium flux, dopamine EC80; hits give low values. activity change, negative = inhibition, % at 10 µM; in the data active = activity change below about -30%; note: % is set by controls: 0 for no effect and ±100 for the full control effect
Target sequence (P21728 whole entry, looked up): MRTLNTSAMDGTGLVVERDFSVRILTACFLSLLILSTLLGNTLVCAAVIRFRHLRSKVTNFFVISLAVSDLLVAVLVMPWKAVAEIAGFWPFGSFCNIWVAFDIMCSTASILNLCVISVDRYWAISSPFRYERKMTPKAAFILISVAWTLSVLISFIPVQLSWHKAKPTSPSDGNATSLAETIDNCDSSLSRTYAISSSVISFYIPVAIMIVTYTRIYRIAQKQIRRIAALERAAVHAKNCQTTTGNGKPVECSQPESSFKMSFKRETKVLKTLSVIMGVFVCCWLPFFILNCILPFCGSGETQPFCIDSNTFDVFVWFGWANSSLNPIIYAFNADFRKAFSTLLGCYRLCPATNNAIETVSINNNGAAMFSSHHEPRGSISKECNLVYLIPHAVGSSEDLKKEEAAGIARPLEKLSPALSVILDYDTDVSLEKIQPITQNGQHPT
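Using tetracycline-induced force-coupled D1 Hek293 cells and a calcium dye, signals were followed for 180 s after compound, then for 180 s after EC80 dopamine, to detect inhibitors.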
D1 PAM = potentiators of human D1 dopamine receptor. AID 504651. HEK293 TREx D1 cells, calcium flux, dopamine EC20 potentiation. actives 0.036% (n = 360,000). P21728. potentiation, % at 10 µM; in the data active = potentiation above about 30%; note: 0% is about no effect
D1 agonist = agonists of human D1 dopamine receptor. P21728. activation, % at 2 µM. HEK293 T-REx D1 cells, calcium flux, agonist mode. actives 1% (n = 360,000); in the data active = activation above about 30%; note: 0% is about no effect
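Inducible HEK293 T-REx D1 cells, force-coupled to calcium signalling, were plated at 4000 cells/well with tetracycline and held overnight at 30 C. After no-wash calcium dye loading, compound-evoked calcium rise over 180 s flagged agonists.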
Numbers without * were called inactive; u = inconclusive; x = no result given. Rows were chosen to be rich in hits. Some 6% of all compounds tested hit in one or more screens of this group.

SMILES	DRD3 antagonist	DRD3 agonist	D1 antagonist	D1 PAM	D1 agonist
CCC(C)n1c(=O)c2sccc2n2c(CCCC(=O)N3CCN(c4ccccc4)CC3)nnc12 (stereo not drawn)	x	5.0	-14.6	-3.8	1.8
C=CCOc1cccc(C2/C(=C(/O)c3ccccc3)C(=O)C(=O)N2CCN2CCOCC2)c1 (stereo not drawn)	-10.2	-3.7	-0.6	-3.7	0.7
OC(CC#CCN1CCCCC1)(c1ccccc1)c1ccccc1	-51.5*	-36.4	-17.6	-4.7	10.2
O=C(Nc1ccc(N=Nc2ccccc2)cc1)c1ccc(Cl)cc1Cl	5.2	9.8	-38.0*	-0.4	-0.6
CCc1ccc(CNC(=O)c2ccc(Cn3c(=O)c4cccn4c4cccnc43)cc2)cc1	x	-2.3	-5.8	-0.7	0.8
O=C(NC(=S)Nc1ccc(CN2CCOCC2)cc1)c1ccccc1[N+](=O)[O-]	-107.2*	-11.3	9.8	-1.9	3.2
Cc1c(Cl)cccc1NC(=O)c1cc2sccc2n1Cc1ccc(F)cc1	x	10.5	-0.4	-5.4	3.8
O=C(CNc1cccc2ccccc12)N/N=C/c1ccc(OC(=O)/C=C/c2ccco2)cc1	6.2	9.4	-70.0*	-3.1	2.6
CCOc1ccccc1-c1noc(CSc2nnc(-c3ccccc3)n2-c2cccc(C)c2)n1	x	4.8	-8.0	0.6	8.1
CCOC(=O)c1sc2nc(CSc3ccccc3)nc(N3CCCN(C)CC3)c2c1C	-61.6*	-3.9	55.2	-5.2	30.5*
COc1cccc(CCN2CCC(CNS(=O)(=O)c3cc(-c4cc(C)no4)ccc3C)CC2)c1	u	-16.9	-54.9*	-14.3	28.7
O=C(NCCCN1CCN(c2ccccc2F)CC1)c1cc2c(s1)-c1ccccc1OC2	x	0.7	-45.7*	-7.0	5.1
O=S(=O)(Nc1ccc(-c2nc3cccnc3s2)cc1)c1cccs1	-14.4	11.9	14.1	-2.3	4.6
Cc1cccc(OCc2nc3ccccc3n2C)c1	0.1	-0.3	7.7	-8.9	-1.3
COc1cccc(NC(=O)[C@H](Cc2ccccc2)NC(=O)[C@@H]2Cc3ccccc3CN2)c1	-0.9	-4.7	19.6	12.8	27.2
O=[N+]([O-])c1ccc(Oc2ccc(N=C=S)cc2)cc1	x	3.4	x	x	x
COCCn1c(=S)[nH]c2cc(C(=O)NCCCN3CCOCC3)ccc2c1=O	-13.9	-3.9	4.8	-3.3	0.6
Cc1ccc(N2CC(c3nnc(NC(=O)c4ccco4)s3)CC2=O)cc1C (stereo not drawn)	x	-8.2	-4.3	2.6	-0.2
COc1cc(NC(=O)c2nn(C)c3c2COc2ccccc2-3)cc(OC)c1OC	x	12.1	5.9	1.6	1.4
Cc1ccc(NC(=S)NC(=O)C2CC2)cc1Cl	3.2	-10.2	-72.6*	-5.2	1.1
O=C(Nc1ccccc1C(F)(F)F)c1ccc(F)c(S(=O)(=O)N2CCc3ccccc3C2)c1	x	-3.8	9.7	2.1	1.2
CC1(C)CC(=O)C2=C(C1)NC1=C(C(=O)c3ccccc31)C2c1ccccc1 (stereo not drawn)	-6.7	4.3	0.4	0.5	-0.7
COC(=O)c1sccc1S(=O)(=O)NC(C)c1cnn(-c2ccc(OC)cc2)c1C (stereo not drawn)	0.0	-17.9	-50.5*	1.4	2.6
Cc1cc(C)n(Cc2ccc(C(=O)Nc3cccc(Br)c3)o2)n1	-16.2	-13.1	-28.4	-2.5	38.1*
CN(C)c1ccc(C=C2C=Cc3ccccc32)cc1	-3.7	-3.3	x	x	x
COc1cc(C)c(CN2CCN(CC(=O)Nc3ccccc3C(=O)NC3CC3)CC2)cc1OC	-20.8	-2.7	-30.2*	-5.7	0.4
COc1cc2[nH]c(=S)n(NC(=O)c3ccccc3)c(=O)c2cc1OC	-60.8*	-29.5	-11.0	-4.0	1.9
Cc1ccc2c(c1)C1CN(C)CCC1N2C(=O)c1ccc(Cl)c(S(=O)(=O)N2CCOCC2)c1 (stereo not drawn)	13.1	0.2	-44.9*	-4.5	2.0
Nc1nc(Cl)cc(NCCc2ccc(O)cc2)n1	1.6	-24.6	-9.1	-7.0	16.3
O=C(Nc1ccc(Cl)cc1)c1cccs1	1.0	7.9	-39.4*	-7.0	1.4
